# Source: PubChem BioAssay (Broad Institute)
# Hits are enriched below; roughly 6.8% of the tested compounds scored in any of these assays.
# T cruzi growth-1 – T. cruzi intracellular proliferation inhibitors, primary screen, cell-based, beta-gal Tulahuen parasites, NIH3T3 host, luminescence; T. cruzi beta-gal in NIH3T3, GalScreen luminescence, 90 h; inhibition, % at 8.34 µM; hit rate 5.9% among 77,000;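 active = mean inhibition above about 93%, with at least 55% of replicates each passing it, limit read from the data, passing the limit was not always enough; inconclusive = only one of those two conditions holds; inactive = neither condition holds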
# Pf Dd2 inh – P. falciparum Dd2 growth inhibitors, primary screen, SYBR Green fluorescence, single dose replicates | activity change, % at 10 µM | hit rate 2.3% among 94,000 | AID 1159554, 2015 | 72 h; hits give low values; in the data active = activity change below about -80%; inconclusive = no clear call, values can overlap the other calls
# C diff growth – C. difficile growth inhibitors, primary screen, HTS | growth activity, negative = inhibition, % at 16 µg/mL (by protocol) | hit rate 0.25% among 86,000 | Clostridium difficile clinical isolate growth, OD600, 24 h; hits give low values;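 active = mean growth activity at or below -80% and every replicate also at or below -80%; inconclusive = mean at or below -80% but some replicate above -80%; inactive = mean growth activity above -80%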;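 note: 0% = DMSO wells and -100% = levofloxacin 16 µg/mL wells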
# T cruzi growth-2 – T. cruzi intracellular proliferation inhibitors, confirmation, cell-based, NIH3T3 host, beta-gal parasite, luminescence, cherry-pick; T. cruzi beta-gal in NIH3T3, GalScreen luminescence, 90 h; inhibition, % at 8.35 µM; shares compounds with T cruzi growth-1; AID 651739, 2012; hit rate 72% among 5,600;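 active = mean replicate inhibition above about 95% and at least 55% of replicates individually reaching it, limit read from the data; inconclusive = only one of the two criteria is met; inactive = neither criterion is met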
# T cruzi growth-3 – inhibitors of intracellular T. cruzi replication, confirmation, NIH3T3 host cells, beta-gal parasites, cherry-pick, set 2; shares compounds with T cruzi growth-1; T. cruzi beta-gal in NIH3T3, GalScreen luminescence, 90 h; inhibition, % at 2.09 µM; hit rate 21% among 5,600; AID 651740, 2012;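 active = mean inhibition above about 95%, with at least 55% of replicates also reaching it, limit read from the data; inconclusive = meets just one of the two conditions; inactive = meets neither condition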;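 note: plate controls were neutral control median for no effect and positive control median for full effect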
# 3T3 cytotox – cytotoxicity in mouse NIH/3T3 fibroblasts, confirmation, cytotoxicity control for T. cruzi proliferation inhibitor project, cell-based, cherry-pick, single point. shares compounds with T cruzi growth-1. NIH/3T3 viability, CellTiter-Glo ATP luminescence, 90 h. cytotoxicity (signal decrease), % at 8.35 µM. hit rate 14% among 5,600. AID 651742, 2012;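 active = mean signal decrease across replicates above about 35% based on untreated-well scatter, with enough replicates individually passing, limit read from the data; inconclusive = no rule stated though some were filed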;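 note: 0% = median of neutral control wells and 100% = median of positive control wells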
# 3T3 cytotox 2 – NIH/3T3 fibroblast cytotoxicity, confirmation, cytotoxicity control, cell-based, cherry-pick, single point, set 2; NIH/3T3 viability, CellTiter-Glo ATP luminescence, 90 h; inhibition, % at 24.9 µM; hit rate 56% among 5,600; shares compounds with T cruzi growth-1; AID 651744, 2012;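 active = mean loss of cell viability signal at or above a set limit, and enough replicates individually reaching it; inconclusive = meets only the mean limit or only the replicate share; inactive = meets neither condition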;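 note: 0% = median of neutral control wells and 100% = median of positive control wells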
# * marks the source's active call; other numbers are inactive results; u = inconclusive; x = no result given.
SMILES,T cruzi growth-1,Pf Dd2 inh,C diff growth,T cruzi growth-2,T cruzi growth-3,3T3 cytotox,3T3 cytotox 2
CN(C)c1ccc2c(c1)[C@@H]1C[C@@H](CC(=O)NCc3ccc4c(c3)OCO4)O[C@@H](CO)[C@@H]1O2,121*,-67,x,106*,17,4,-1
CN(C)C(=O)C[C@H]1CC[C@@H]2[C@@H](COc3ccc(NC(=O)Nc4cccc(Cl)c4)cc3C(=O)N2C)O1,6,-20,-2,x,x,x,x
CC(C)NC(=O)Nc1ccc2c(c1)C(=O)N([C@H](C)CO)C[C@H](C)[C@@H](CN(C)C(=O)C1CCCCC1)OCCCC[C@@H](C)O2,32,-20,0,x,x,x,x
C[C@@H]1CN([C@@H](C)CO)S(=O)(=O)c2ccc(C3=CCCC3)cc2O[C@H]1CN(C)Cc1ccccc1F,121*,-27,13,101*,105*,30,104*
COc1cccc(S(=O)(=O)N[C@H]2CC[C@H](CCn3cc(-c4ccccc4OC)nn3)O[C@@H]2CO)c1,u,-5,1,24,-6,10,32
C[C@H]1CN([C@@H](C)CO)S(=O)(=O)c2ccc(C#Cc3ccc(F)cc3)cc2O[C@@H]1CN(C)C(=O)c1ccccn1,u,-66,-12,102*,29,1,52*
O=C(N[C@@H]1CC[C@H](CCNS(=O)(=O)Cc2ccccc2)O[C@H]1CO)c1cnccn1,-66,10,x,x,x,x,x
CNC[C@@H]1Oc2c(NC(=O)Nc3ccccc3)cccc2C(=O)N([C@H](C)CO)C[C@@H]1C,-8,18,0,x,x,x,x
O=C(c1ccncc1)N1CC2(C1)[C@H](c1ccccc1)[C@@H](CO)N2CC1CCCC1,x,-15,1,x,x,x,x
Cc1ccc(S(=O)(=O)Nc2ccc3c(c2)C(=O)N([C@@H](C)CO)C[C@H](C)[C@H](CN(C)CC2CCCCC2)OCCCC[C@@H](C)O3)cc1,-12,-38,14,x,x,x,x
C[C@H](CO)N1C[C@H](C)[C@H](CN(C)C(=O)Nc2ccc(F)cc2)OCCCC[C@H](C)Oc2ccc(NS(=O)(=O)c3cccs3)cc2C1=O,59,-43,1,x,x,x,x
C[C@H](CO)N1C[C@H](C)[C@H](CN(C)Cc2cccnc2)Oc2cc(-c3cccnc3)ccc2S1(=O)=O,5,-4,16,x,x,x,x
CCCC#Cc1cnc2c(c1)C(=O)N([C@@H](C)CO)C[C@H](C)[C@@H](CN(C)C(=O)Nc1cccc(F)c1)O2,x,-22,1,x,x,x,x
COc1ccc(NC(=O)N(C)C[C@H]2Oc3cc(C#CCC(C)C)ccc3S(=O)(=O)N([C@H](C)CO)C[C@@H]2C)cc1,88,-60,-4,x,x,x,x
CCC(=O)N1CCCCN2[C@H](CO)[C@H](c3ccc(-c4cccc(C#N)c4)cc3)[C@@H]2C1,92,18,9,x,x,x,x
O=C(C[C@H]1C=C[C@H](NC(=O)c2cccc(F)c2)[C@H](CO)O1)NCc1ccc(Oc2ccccc2)cc1,x,31,-10,x,x,x,x
N#C[C@H]1[C@@H](c2ccc(C#CC3CCCCC3)cc2)[C@H](CO)N1C(=O)Nc1ccc(F)cc1,x,-52,22,x,x,x,x
C[C@@H]1CN([C@@H](C)CO)C(=O)Cc2cc(NC(=O)CCCCCC(=O)Nc3ccccc3N)ccc2O[C@@H]1CN(C)S(=O)(=O)c1ccc(Cl)cc1,57,-63,x,x,x,x,x
COc1ccccc1-c1ccc([C@H]2[C@@H](CO)N3CCCCN(Cc4ccncc4)C[C@H]23)cc1,87,-26,-20,x,x,x,x
COc1cccc(-c2ccc3c(c2)O[C@@H](CN(C)C(=O)c2ccccc2F)[C@H](C)CN([C@@H](C)CO)S3(=O)=O)c1,x,-77,7,x,x,x,x
COc1ccccc1-c1cnc2c(c1)C(=O)N([C@H](C)CO)C[C@@H](C)[C@@H](CN(C)C(C)=O)O2,99*,44,-3,u,42,16,24
C[C@H](CO)N1C[C@H](C)[C@H](CN(C)Cc2cccc(C(F)(F)F)c2)Oc2ncc(/C=C/c3ccccc3)cc2C1=O,116*,-51,18,105*,112*,-19,80*
CCCN(C)C[C@@H]1Oc2cc(C#Cc3ccccc3OC)ccc2S(=O)(=O)N([C@@H](C)CO)C[C@@H]1C,50,-39,11,x,x,x,x
C[C@H](CO)N1C[C@H](C)[C@@H](CN(C)S(=O)(=O)c2ccc(F)cc2)Oc2c(NC(=O)Nc3ccc(C(F)(F)F)cc3)cccc2C1=O,x,11,5,x,x,x,x
N#C[C@@H]1N[C@@H](CO)[C@@H]1c1ccc(C#Cc2ccc(F)cc2)cc1,103*,7,-9,105*,41,-4,-7
SMILES,T cruzi growth-1,Pf Dd2 inh,C diff growth,T cruzi growth-2,T cruzi growth-3,3T3 cytotox,3T3 cytotox 2
Cc1ccc(-c2ccc([C@@H]3[C@H]4CN(S(=O)(=O)c5cccc(C)c5)CCCCN4[C@H]3CO)cc2)cc1,u,-4,-2,104*,83,21,46*
Cc1ccc(S(=O)(=O)N(C)C[C@H]2OCCCC[C@@H](C)Oc3ccc(NS(C)(=O)=O)cc3C(=O)N([C@H](C)CO)C[C@H]2C)cc1,38,-51,-10,x,x,x,x
COCCNC(=O)C[C@H]1CC[C@@H]2[C@@H](COc3ccc(NC(C)=O)cc3C(=O)N2C)O1,69,-64,0,x,x,x,x
CC(C)C#Cc1ccc([C@H]2[C@@H](C#N)N(C(=O)c3ccccn3)[C@H]2CO)cc1,u,-42,4,100*,103*,9,12
COc1ccc2c3c([nH]c2c1)[C@H](CO)N(C(=O)c1cccc(F)c1)CC31CCN(C(=O)c2ccccc2)CC1,x,-39,-10,x,x,x,x
O=C(C[C@@H]1CC[C@H](NC(=O)Nc2ccc(F)cc2)[C@@H](CO)O1)NCCN1CCCC1,-7,2,-1,x,x,x,x
CN1C(=O)c2cc(NC(=O)c3ccc(Cl)cc3)ccc2OC[C@@H]2O[C@H](CC(=O)NCc3cccc(F)c3)CC[C@@H]21,101*,-23,11,92,66,43*,34*
N#Cc1cccc(-c2ccc3c(c2)[C@@H]2[C@@H](CCN2C(=O)c2ccc4c(c2)OCO4)[C@@H](CO)N3)c1,88,-14,-10,x,x,x,x
Cc1noc(C)c1S(=O)(=O)Nc1ccc2c(c1)C(=O)N([C@@H](C)CO)C[C@@H](C)[C@@H](CN(C)C(=O)Nc1ccc(C(F)(F)F)cc1)OCCCC[C@@H](C)O2,u,-60,9,96*,102*,12,u
C[C@@H]1CN([C@@H](C)CO)C(=O)c2cc(NC(=O)CCCCCC(=O)Nc3ccccc3N)ccc2O[C@H]1CN(C)Cc1ccc(C(F)(F)F)cc1,x,-41,-3,x,x,x,x
CCC(=O)NC[C@@H]1[C@H](c2ccc(-c3cccc(F)c3)cc2)[C@@H](CO)N1C(=O)CC,101*,1,-8,-41,-73,-35,-30
